The source of these data is PubChem BioAssay AID1066 (SRMLSC, 2008).

The whole screen tested about 190,000 compounds, of which about 790 (0.42%) were called active. This is one part of a sample in which actives are shown more often than they occur.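 How the source made its calls: active means inhibition above a set limit, the median over all tested compounds plus 3 SD (cut at about 9.5% in these data); inconclusive means no clear call, values can overlap the other calls; inactive means the rest.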

For the test, the system named is HMG-CoA reductase (Enterococcus faecalis, mvaE). The test can be described thus: inhibitors of E. faecalis class II HMGR, primary screen, biochemical, Enterococcus faecalis (AID 1066).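 Further: enzyme runs in reverse so mevalonate oxidation gives rising NADPH absorbance; 0% = complete reaction with DMSO and 100% = background rate lacking mevalonate.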 The settings on record: purified E. faecalis HMGR, NADPH absorbance 340 nm kinetic; at 10 µM; active compounds read high.
One may read the inhibition as the relative decrease from the control value, in per cent. `O=C1CC(N2CCN(c3ccc(F)cc3)CC2)C(=O)N1c1ccccc1` (stereo not drawn): the inhibition is -3% (inactive).

Regarding `Cc1cc(C(=O)N/N=C/c2ccc(O)c([N+](=O)[O-])c2)c(C)n1-c1ccc(F)cc1`, the inhibition is 11.2% (active).

Regarding `CC(=O)N/C(=C/c1ccc(OC(F)F)cc1)C(=O)O`, the inhibition was 0.04% (inactive).

As to `CCOC(=O)Cc1csc(NC(=O)CSc2ccc(Br)cc2)n1`, the inhibition is 5.27% (inactive).

As to `Cc1c(NC(=S)NC(=O)CCc2ccccc2)c(=O)n(-c2ccccc2)n1C`, the inhibition is -5.41% (inactive).

For the compound `CC(C)(C)c1csc(NC2=NS(=O)(=O)c3ccccc32)n1`, the inhibition was -4.26% (inactive).

In the case of `C/C(=N\NS(=O)(=O)c1ccc(Cl)cc1)c1ccc(NC(=O)c2ccco2)cc1`, the inhibition is 2.58% (inactive).

In the case of `CCC(=O)Nc1ccc(Nc2nc(Cl)nc(Nc3ccc(NC(=O)CC)cc3)n2)cc1`, the inhibition was -2.77% (inactive).

For `COc1ccc(NC(=O)c2ccccc2CC[N+](=O)[O-])cc1`, the inhibition is -3.38% (inactive).

Turning to `N#CC(=C1SC=CS1)c1nc(-c2ccccc2)cs1`, the inhibition was -4.9% (inactive).

For `COc1ccc(NC(=O)N2CCCC(c3nc(-c4ccc(F)cc4)no3)C2)cc1` (stereo not drawn), the inhibition is 1.89% (inactive).

As for `N/C(=N\OC(=O)COc1ccc([N+](=O)[O-])cc1)c1ccc(Br)cc1`, the inhibition is -0.17% (inactive).

Turning to `N/C(Cc1ccc([N+](=O)[O-])cc1)=N\OC(=O)C1CCCCC1`, the inhibition is 5.63% (inactive).

`Cc1ccc2nc(Nc3ncc4c(n3)CC(C)(C)CC4=O)nc(C)c2c1`: the inhibition was -0.8% (inactive).

With `COC(=O)c1ccc(-n2cnc3ccccc32)nc1`, the inhibition was -2.82% (inactive).

On to `COc1ccccc1C(=O)NNC(=O)c1ccc(NC(=O)c2ccccc2)cc1`, for which the inhibition was 15.3% (active).

Take `O=C1c2ccccc2C(=O)N1CCC(O)C[N+](=O)[O-]` (stereo not drawn): the inhibition is 14.4% (active).

For `Cc1ccc(S(=O)(=O)N2CCOCC2)cc1C(=O)NCc1ccc(F)cc1`, the inhibition is -7.95% (inactive).

For the compound `COC(=O)C1=C(C)N(C)C(=O)NC1c1ccc([N+](=O)[O-])o1` (stereo not drawn), the inhibition is 0.43% (inactive).

Turning to `COc1ccc(C2C(C#N)=C(N)N(c3ncn[nH]3)C3=C2C(=O)CCC3)cc1` (stereo not drawn), the inhibition was 3.99% (inactive).

For `CN(C)/C=C/C(=O)c1cnc2sccn2c1=O`, the inhibition is 2.25% (inactive).

Turning to `S=c1[nH]ccn1-c1ccc(Cl)cc1`, the inhibition was -3.58% (inactive).

For `Cc1cc(C)c2nc(-c3cccnc3)cc(C(=O)Nc3ccc(S(=O)(=O)Nc4onc(C)c4C)cc3)c2c1`, the inhibition is -2.12% (inactive).

`CCOC(=O)C1CCN(C(=O)/C=C/c2cc(OC)c(OC)c(OC)c2)CC1`: the inhibition is -1.76% (inactive).

Take `Cc1ccc2c(c1)C1CN(C)CCC1N2S(=O)(=O)c1ccc(Oc2ccc([N+](=O)[O-])cc2)cc1` (stereo not drawn): the inhibition was -1.37% (inactive).

As to `CCOC(=O)c1c(NC(=O)c2cccs2)sc(C)c1C`, the inhibition is 0.72% (inactive).

Regarding `C/[N+]([O-])=C\c1ccc([N+](=O)[O-])o1`, the inhibition was 11% (active).

Take `CCOC(=O)CNC(=O)CSc1ccc2nnc(-c3cccnc3)n2n1`: the inhibition was -1.15% (inactive).

Take `O=C(c1ccccc1)c1ccc(OC(=O)N2CCCC2)cc1`: the inhibition was -3.15% (inactive).

On to `CCOC(=O)c1sc(NC(=O)COc2ncnc3ccccc23)c(C(=O)OCC)c1C`, for which the inhibition was 3.4% (inactive).

As to `O=C(CCC(=O)NNc1nc2ccccc2c2nc(-c3ccccc3)nn12)NCCCN1CCCC1=O`, the inhibition was 11.7% (active).

`O=C1CCN(C(=S)NCCc2ccccc2)CC1`: the inhibition was 4.83% (inactive).

As to `CC(=O)c1ccc(NC(=S)N(Cc2ccccc2)C(C)C2CC2)cc1` (stereo not drawn), the inhibition is -4.01% (inactive).

For `O=C(COC(=O)c1cccc(Br)c1)Nc1cccc2c1C(=O)c1ccccc1C2=O`, the inhibition was -0.48% (inactive).

`CCC(C)(C)NC(=O)CN(Cc1cccs1)C(=O)CNS(=O)(=O)c1ccc(F)cc1`: the inhibition was -1.17% (inactive).

Turning to `O=C(COC(=O)c1cc(=O)[nH]c2ccccc12)Nc1nc(-c2cccc(Br)c2)cs1`, the inhibition was -0.22% (inactive).

Turning to `COc1cc(Cl)c(C)cc1NC(=O)[C@@H]1CCCN1C(=O)c1cccs1`, the inhibition is -6.68% (inactive).

Take `CCc1ccc(NC(=O)Nc2ccncc2)cc1`: the inhibition was -0.38% (inactive).

On to `Cc1onc(C(=O)NN)c1C(=O)N1CCN(C(c2ccccc2)c2ccccc2)CC1`, for which the inhibition was -0.47% (inactive).

Regarding `COC(=O)C(=Nc1ccccc1)/C(C(=O)C(=O)N(C)c1ccccc1)=C(\O)c1ccc(Cl)cc1`, the inhibition was 12.8% (active).

On to `O=C(COc1cccc(F)c1)Oc1ccc(C(=O)c2ccccc2)cc1`, for which the inhibition was 11.7% (active).

Turning to `NS(=O)(=O)c1ccc(N2C(=O)C3C4CC(C(Br)C4Br)C3C2=O)cc1` (stereo not drawn), the inhibition was 81.6% (active).

For the compound `CC(=O)N1CCN(S(=O)(=O)c2ccc(C)c([N+](=O)[O-])c2)C1C(C)C` (stereo not drawn), the inhibition was 15.5% (active).
